Laboratory results taken from PubChem BioAssay AID1159580 (chemical genetic matrix, 2015).
In all, about 5,500 compounds went through this assay and about 2,000 (36%) were called active. Not shown: some 18% with an inconclusive outcome. This is one part of the list. Values without a mark were called inactive. Cut-off read from the data, not from the text of the source: active = normalized growth mostly below about 0.91 (no sharp cut-off); inconclusive = no clear call, values can overlap the other calls; inactive = mostly above about 0.92.

Assay: chemical genetic growth profiling, strain panel (AID 1159580);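 note: tested at 20 µM; growth read once vehicle control cultures reached saturation at 30 °C; 1 = growth at the plate median or of vehicle wells; lower values mean less growth of the strain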
Settings: growth OD
[1] = S. cerevisiae deletion strains, locus YAL013W, strain DEP1, hits give low values
[2] = S. cerevisiae deletion strains, locus YBR229C, strain ROT2, hits give low values
[3] = S. cerevisiae deletion strains, locus YDL101C, strain DUN1, hits give low values
[4] = S. cerevisiae deletion strains, locus YDL134C, strain PPH21, hits give low values
[5] = S. cerevisiae deletion strains, locus YDR150W, strain NUM1, hits give low values
[6] = S. cerevisiae deletion strains, locus YEL061C, strain CIN8, hits give low values
[7] = S. cerevisiae deletion strains, locus YGR078C, strain PAC10, hits give low values
[8] = S. cerevisiae deletion strains, locus YHR030C, strain SLT2, hits give low values
[9] = S. cerevisiae deletion strains, locus YHR087W, strain rtc3, hits give low values
[10] = S. cerevisiae deletion strains, locus YJR043C, strain POL32, hits give low values
[11] = S. cerevisiae deletion strains, locus YJR075W, strain HOC1, hits give low values
[12] = S. cerevisiae deletion strains, locus YLR039C, strain RIC1, hits give low values
[13] = S. cerevisiae deletion strains, locus YLR058C, strain SHM2 (second series), hits give low values
[14] = S. cerevisiae deletion strains, locus YLR085C, strain ARP6, hits give low values
[15] = S. cerevisiae deletion strains, locus YLR262C, strain YPT6, hits give low values
[16] = S. cerevisiae deletion strains, locus YML094W, strain GIM5, hits give low values
[17] = S. cerevisiae deletion strains, locus YMR219W, strain ESC1, hits give low values
[18] = S. cerevisiae deletion strains, locus YMR263W, strain SAP30, hits give low values
[19] = S. cerevisiae deletion strains, locus YNL128W, strain TEP1, hits give low values
[20] = S. cerevisiae deletion strains, locus YNL153C, strain GIM3, hits give low values
[21] = S. cerevisiae deletion strains, locus YNL298W, strain CLA4 (second series), hits give low values
[22] = S. cerevisiae deletion strains, locus YNL322C, strain KRE1, hits give low values
[23] = S. cerevisiae deletion strains, locus YNR030W, strain Alg12, hits give low values
[24] = S. cerevisiae deletion strains, locus YOL006C, strain TOP1, hits give low values
[25] = S. cerevisiae deletion strains, locus YPL055C, strain LGE1, hits give low values
[26] = S. cerevisiae deletion strains, locus YPR135W, strain CTF4, hits give low values
[27] = S. cerevisiae deletion strains, locus YAL040C, strain CLN3, hits give low values
[28] = S. cerevisiae deletion strains, locus YCL061C, strain MRC1 (second series), hits give low values
[29] = S. cerevisiae deletion strains, locus YER002W, strain NOP16, hits give low values
[30] = S. cerevisiae deletion strains, locus YMR307W, strain GAS1, hits give low values
[31] = S. cerevisiae deletion strains, locus YNL175C, strain NOP13, hits give low values
[32] = S. cerevisiae deletion strains, locus YNL197C, strain WHI3, hits give low values
[33] = S. cerevisiae deletion strains, locus YNL224C, strain SQS1, hits give low values
[34] = S. cerevisiae deletion strains, locus YOR083W, strain WHI5 (second series), hits give low values
[35] = S. cerevisiae deletion strains, locus YPL241C, strain CIN2, hits give low values
[36] = S. cerevisiae strains, strain wild type, hits give low values

COc1ccccc1C1CCN(C(=O)c2ccc(F)cc2)CC1
normalized growth [1]: 0.981
normalized growth [2]: 0.986
normalized growth (S. cerevisiae deletion strains, locus YCL061C, strain MRC1, hits give low values): 0.989
normalized growth [3]: 0.994
normalized growth [4]: 0.983
normalized growth [5]: 0.988
normalized growth [6]: 0.965
normalized growth [7]: 0.982
normalized growth [8]: 0.754
normalized growth [9]: 1.01
normalized growth [10]: 0.987
normalized growth [11]: 1
normalized growth [12]: 1.03
normalized growth [13]: 0.981
normalized growth [14]: 0.901
normalized growth [15]: 1.01
normalized growth [16]: 0.944
normalized growth [17]: 0.976
normalized growth [18]: 0.994
normalized growth [19]: 0.986
normalized growth [20]: 0.989
normalized growth [21]: 0.982
normalized growth [22]: 0.978
normalized growth [23]: 0.967
normalized growth [24]: 0.852
normalized growth [25]: 0.926
normalized growth [26]: 0.975

COc1ccccc1N1CCN(CCCCNC(=O)c2ccc3ccccc3c2)CC1
normalized growth [27]: 0.951
normalized growth [28]: 0.988
normalized growth (S. cerevisiae deletion strains, locus YDR363W, strain ESC2, hits give low values): 1.03
normalized growth [29]: 0.996
normalized growth [7]: 0.981
normalized growth [18]: 0.978
normalized growth [30]: 0.995
normalized growth [31]: 1.03
normalized growth [32]: 1.01
normalized growth [33]: 0.983
normalized growth [34]: 1.06
normalized growth [25]: 0.999

COc1ccccc1C1CCN(Cc2ccc3ccccc3c2)CC1
normalized growth [1]: 0.981
normalized growth [2]: 0.965
normalized growth [3]: 0.973
normalized growth [5]: 1
normalized growth [6]: 0.915
normalized growth [7]: 0.986
normalized growth [8]: 0.529 (active)
normalized growth [9]: 0.987
normalized growth [10]: 1.01
normalized growth [11]: 0.99
normalized growth [12]: 0.98
normalized growth [13]: 0.985
normalized growth [14]: 0.91
normalized growth [15]: 0.904
normalized growth [16]: 0.885
normalized growth [17]: 1
normalized growth [18]: 1.01
normalized growth [20]: 0.962
normalized growth [21]: 0.888
normalized growth [22]: 0.989
normalized growth [23]: 0.963
normalized growth [25]: 1.02
normalized growth [35]: 0.911
normalized growth [26]: 0.773
normalized growth [36]: 0.885 (active)

Nc1cc(Cl)c(NC2=NCCN2)c(Cl)c1
normalized growth [27]: 0.982
normalized growth [28]: 1
normalized growth [29]: 1
normalized growth (S. cerevisiae deletion strains, locus YGR229C, strain SMI1, hits give low values): 1.01
normalized growth [11]: 0.998
normalized growth [19]: 1
normalized growth [20]: 0.987
normalized growth [31]: 1.02
normalized growth [32]: 1
normalized growth [33]: 1.02
normalized growth [34]: 1.04
normalized growth [35]: 1

C/C(=N/NC(N)=S)c1ccccn1
normalized growth (S. cerevisiae deletion strains, locus YAR019C, strain CDC15, hits give low values): 0.962
normalized growth (S. cerevisiae deletion strains, locus YBL105C, strain PKC1, hits give low values): 0.98
normalized growth (S. cerevisiae deletion strains, locus YBR135W, strain CKS1, hits give low values): 0.971
normalized growth (S. cerevisiae deletion strains, locus YBR136W, strain MEC1, hits give low values): 0.962
normalized growth (S. cerevisiae deletion strains, locus YBR160W, strain CDC28, hits give low values): 0.985
normalized growth (S. cerevisiae deletion strains, locus YDL017W, strain CDC7, hits give low values): 0.987
normalized growth (S. cerevisiae deletion strains, locus YDL028C, strain MPS1, hits give low values): 0.97
normalized growth [3]: 0.982
normalized growth (S. cerevisiae deletion strains, locus YDL108W, strain KIN28, hits give low values): 0.97
normalized growth (S. cerevisiae deletion strains, locus YDL132W, strain cdc53, hits give low values): 0.949
normalized growth (S. cerevisiae deletion strains, locus YDL214C, strain PRR2, hits give low values): 0.932
normalized growth (S. cerevisiae deletion strains, locus YDR052C, strain DBF4, hits give low values): 0.963
normalized growth (S. cerevisiae deletion strains, locus YDR054C, strain cdc34, hits give low values): 0.944
normalized growth (S. cerevisiae deletion strains, locus YDR226W, strain ADK1, hits give low values): 0.971
normalized growth (S. cerevisiae deletion strains, locus YDR477W, strain SNF1, hits give low values): 0.878
normalized growth (S. cerevisiae deletion strains, locus YER123W, strain YCK3, hits give low values): 0.874
normalized growth (S. cerevisiae deletion strains, locus YER133W, strain GLC7, hits give low values): 0.889
normalized growth (S. cerevisiae deletion strains, locus YFL009W, strain cdc4, hits give low values): 0.939
normalized growth (S. cerevisiae deletion strains, locus YFL029C, strain CAK1, hits give low values): 0.945
normalized growth (S. cerevisiae deletion strains, locus YFR003C, strain YPI1, hits give low values): 0.985
normalized growth (S. cerevisiae deletion strains, locus YFR019W, strain FAB1, hits give low values): 0.908
normalized growth (S. cerevisiae deletion strains, locus YFR028C, strain CDC14, hits give low values): 0.962
normalized growth (S. cerevisiae deletion strains, locus YGR040W, strain KSS1, hits give low values): 0.875
normalized growth (S. cerevisiae deletion strains, locus YGR052W, strain FMP48, hits give low values): 0.951
normalized growth (S. cerevisiae deletion strains, locus YGR092W, strain DBF2, hits give low values): 0.833
normalized growth [8]: 0.861
normalized growth (S. cerevisiae deletion strains, locus YHR079C, strain IRE1, hits give low values): 0.779
normalized growth (S. cerevisiae deletion strains, locus YHR082C, strain KSP1, hits give low values): 0.932
normalized growth (S. cerevisiae deletion strains, locus YHR205W, strain SCH9, hits give low values): 0.957
normalized growth (S. cerevisiae deletion strains, locus YIL147C, strain SLN1, hits give low values): 0.958
normalized growth (S. cerevisiae deletion strains, locus YJL095W, strain BCK1, hits give low values): 0.871
normalized growth (S. cerevisiae deletion strains, locus YJL128C, strain PBS2, hits give low values): 0.975
normalized growth (S. cerevisiae deletion strains, locus YJL157C, strain FAR1, hits give low values): 0.88
normalized growth (S. cerevisiae deletion strains, locus YJR016C, strain ILV3, hits give low values): 0.967
normalized growth (S. cerevisiae deletion strains, locus YJR066W, strain TOR1 (second series), hits give low values): 0.874
normalized growth (S. cerevisiae deletion strains, locus YJR066W, strain TOR1, hits give low values): 0.881
normalized growth (S. cerevisiae deletion strains, locus YKL048C, strain ELM1, hits give low values): 0.941
normalized growth (S. cerevisiae deletion strains, locus YKL067W, strain YNK1, hits give low values): 0.951
normalized growth (S. cerevisiae deletion strains, locus YKL101W, strain HSL1, hits give low values): 0.91
normalized growth (S. cerevisiae deletion strains, locus YKL193C, strain SDS22, hits give low values): 0.971
normalized growth (S. cerevisiae deletion strains, locus YKL203C, strain TOR2, hits give low values): 0.9
normalized growth (S. cerevisiae deletion strains, locus YLR113W, strain HOG1, hits give low values): 0.93
normalized growth (S. cerevisiae deletion strains, locus YLR133W, strain CKI1, hits give low values): 0.911
normalized growth (S. cerevisiae deletion strains, locus YLR403W, strain SFP1, hits give low values): 0.843
normalized growth (S. cerevisiae deletion strains, locus YML070W, strain DAK1, hits give low values): 0.918
normalized growth (S. cerevisiae deletion strains, locus YMR001C, strain CDC5, hits give low values): 0.967
normalized growth (S. cerevisiae deletion strains, locus YMR205C, strain PFK2 (second series), hits give low values): 0.945
normalized growth (S. cerevisiae deletion strains, locus YMR277W, strain FCP1, hits give low values): 0.978
normalized growth (S. cerevisiae deletion strains, locus YNL006W, strain LST8, hits give low values): 0.988
normalized growth (S. cerevisiae deletion strains, locus YNL020C, strain ARK1, hits give low values): 0.917
normalized growth (S. cerevisiae deletion strains, locus YNL161W, strain CBK1, hits give low values): 0.978
normalized growth (S. cerevisiae deletion strains, locus YNL183C, strain NPR1, hits give low values): 0.895
normalized growth (S. cerevisiae deletion strains, locus YNL207W, strain RIO2, hits give low values): 0.936
normalized growth (S. cerevisiae deletion strains, locus YNL222W, strain SSU72, hits give low values): 0.977
normalized growth (S. cerevisiae deletion strains, locus YNL307C, strain MCK1 (second series), hits give low values): 0.862
normalized growth (S. cerevisiae deletion strains, locus YOL078W, strain AVO1, hits give low values): 0.964
normalized growth (S. cerevisiae deletion strains, locus YOL136C, strain PFK27, hits give low values): 0.957
normalized growth (S. cerevisiae deletion strains, locus YOR061W, strain CKA2, hits give low values): 0.891
normalized growth (S. cerevisiae deletion strains, locus YOR119C, strain RIO1, hits give low values): 0.906
normalized growth (S. cerevisiae deletion strains, locus YOR231W, strain MKK1, hits give low values): 0.875
normalized growth (S. cerevisiae deletion strains, locus YOR329C, strain SCD5, hits give low values): 0.968
normalized growth (S. cerevisiae deletion strains, locus YPL031C, strain PHO85, hits give low values): 0.863
normalized growth (S. cerevisiae deletion strains, locus YPL153C, strain RAD53, hits give low values): 0.828
normalized growth (S. cerevisiae deletion strains, locus YPL204W, strain HRR25, hits give low values): 0.85
normalized growth (S. cerevisiae deletion strains, locus YPL209C, strain IPL1, hits give low values): 0.98
normalized growth (S. cerevisiae deletion strains, locus YPL256C, strain CLN2, hits give low values): 0.951
normalized growth (S. cerevisiae deletion strains, locus YPR025C, strain CCL1, hits give low values): 0.975
normalized growth (S. cerevisiae deletion strains, locus YPR106W, strain ISR1, hits give low values): 0.984
normalized growth (S. cerevisiae deletion strains, locus YPR111W, strain DBF20, hits give low values): 0.983
normalized growth (S. cerevisiae deletion strains, strain NNK1, hits give low values): 0.993
normalized growth (S. cerevisiae deletion strains, strain TSCII, hits give low values): 0.975

CNC(=S)NN=C(N)c1ccccn1
normalized growth [1]: 1.02
normalized growth [2]: 1.02
normalized growth [3]: 0.972
normalized growth [4]: 0.963
normalized growth [5]: 1.04
normalized growth [6]: 0.93
normalized growth [7]: 1.01
normalized growth [8]: 0.786
normalized growth [9]: 1.05
normalized growth (S. cerevisiae deletion strains, locus YJL187C, strain SWE1, hits give low values): 1.01
normalized growth [10]: 1.01
normalized growth [11]: 1.01
normalized growth (S. cerevisiae deletion strains, locus YKL190W, strain CNB1, hits give low values): 0.521 (active)
normalized growth [12]: 0.519 (active)
normalized growth [13]: 1.01
normalized growth [14]: 0.484 (active)
normalized growth [15]: 0.698 (active)
normalized growth [16]: 0.831 (active)
normalized growth [17]: 1.01
normalized growth [18]: 1.01
normalized growth [30]: 0.525 (active)
normalized growth [20]: 0.989
normalized growth [21]: 0.75 (active)
normalized growth [22]: 1.04
normalized growth [23]: 0.669 (active)
normalized growth [24]: 0.167 (active)
normalized growth [25]: 1.03
normalized growth [35]: 0.682 (active)
normalized growth [26]: 0.7
normalized growth [36]: 0.64 (active)
